Structures are written as SMILES. The source made the active and inactive calls.

The text below walks through data of PubChem BioAssay.

This experiment can be described thus: CREB reporter modulators under forskolin, primary screen, cell-based, PC12, CRE-LacZ reporter, forskolin-stimulated (AID 1146).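 Also: PC12 cells with 6xCRE LacZ reporter stimulated by forskolin 10 µM; beta-galactosidase reporter signal reflecting CREB driven transcription.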 The following applies: luminescence, 4.5 h, higher = more signal, called active from +8 up or from −8 down.
For `CON=C(C)CCC(=O)OC[C@H]1O[C@H](C#Cc2ccccc2)C=C[C@@H]1Oc1ccc(C)cc1`, the z-score is 1.24 (inactive).

In the case of `CC(C)(C)N1C(=O)[C@H]2[C@H]3[C@H](O)[C@H](O)CC(=NOC[C@@H](O)COCc4ccco4)[C@@H]3CC[C@H]2C1=O`, the z-score was 0.279 (inactive).

For the molecule `CO[C@@H]1[C@H](O)CO[C@H]1C=Cc1ccccc1`, the z-score was -0.43 (inactive). To `CCN1C(=O)[C@H]2[C@H]3[C@H](O)[C@H](O)CC(=NOCC[C@@H]4C=C[C@H](OC(C)=O)[C@@H](COC(C)=O)O4)[C@@H]3CC[C@H]2C1=O` belongs 0.313 (inactive); to `CO[C@@H](C1CCCCC1)[C@@H](C)[C@H](OCc1cccc(Br)c1)[C@@H](C)CO`, 0.432 (inactive). For `CCOC(=O)CCN1C(=O)[C@H]2[C@H]3[C@H](O)[C@H](O)CC(=NOCC(C)C)[C@@H]3CC[C@H]2C1=O`, the z-score is -0.209 (inactive).

Turning to `CCOC(=O)CCN1C(=O)[C@H]2[C@H]3[C@H](O)[C@H](O)CC(=NO[C@@H]4O[C@H](CO)[C@@H](O)[C@H](O)[C@H]4O)[C@@H]3CC[C@H]2C1=O`, the z-score is 1.17 (inactive). Turning to `CO[C@H]1COC(=O)CC=C[C@@H](C)COC(=O)[C@H]2CCCN2C(=O)CC=C[C@H]1C`, the z-score is -1.05 (inactive).

With `CCOC(=O)[C@H](Cc1ccccc1)NC(=O)CCC1CC(OC(=O)NCc2cccc3ccccc23)CC2(CCCC(COC(=O)NCCc3ccccc3OC)O2)O1` (stereo partly specified), the z-score is -0.745 (inactive). To `Cc1ccc(S(=O)(=O)N[C@@H]2COC(=O)CC=C[C@@H](C)[C@H](NS(=O)(=O)c3ccc(C)cc3)COC(=O)[C@H](C)NC(=O)CC=C[C@H]2C)cc1` belongs -0.863 (inactive); to `CCN1C(=O)[C@H]2[C@H]3[C@H](O)[C@H](O)CC(=NOCC=C(C)CCC=C(C)C)[C@@H]3CC[C@H]2C1=O`, -0.157 (inactive); to `O=C1[C@H]2[C@H]3[C@H](O)[C@H](O)CC(=NOC[C@@H](O)COCc4ccco4)[C@@H]3CC[C@H]2C(=O)N1Cc1ccccc1`, 0.183 (inactive).

Take `O=C1[C@H]2CCn3c(=O)n(-c4ccccc4)c(=O)n3[C@H]2[C@H](O)[C@@H]2O[C@H]12`: the z-score was 0.0871 (inactive).

Take `CON=C[C@@H](OC)[C@H](C)C=CCC(=O)OC`: the z-score was 0.034 (inactive). Then `CC(C)=CCCC(C)=CCON=C1C[C@@H](O)[C@@H](O)[C@@H]2[C@@H]3C(=O)N(Cc4ccc5c(c4)OCO5)C(=O)[C@@H]3CC[C@@H]12`, with 0.217 (inactive). Then `CC(=O)OC[C@H]1O[C@H](CC=NO[C@@H](C)c2cc(-c3c(C)cc(C)cc3C)no2)C=C[C@@H]1OC(C)=O`, with 0.481 (inactive).

In the case of `COc1ccc(-c2cnnc(CCCn3ccnc3-c3ccccc3)n2)cc1`, the z-score was -0.631 (inactive). To `O=C1C2=CC[C@H]3C(=O)N(c4ccc(F)cc4F)C(=O)[C@H]3[C@H]2[C@H](O)[C@@H]2O[C@H]12` belongs 0.305 (inactive); to `COC(=O)CC=C[C@@H](C)[C@@H](C=NOC[C@@H](O)COCc1ccco1)OC`, -0.252 (inactive); to `COC(=O)[C@H](C)NC(=O)CCC1CC(OC(=O)NCc2cccc3ccccc23)CC2(CCCC(COC(=O)NCCCN3CCCC3=O)O2)O1` (stereo partly specified), -0.178 (inactive). To `CCOC(=O)[C@H](CC(C)C)NC(=O)CCC1CC(OC(=O)NCc2ccc3c(c2)OCO3)CC2(CCCC(COC(=O)NCCc3ccccc3OC)O2)O1` (stereo partly specified) belongs 0.101 (inactive); to `CO[C@@H](C(C)C)[C@@H](C)C1OC(=O)CC1O` (stereo partly specified), -0.0208 (inactive). Then `Cc1ccc(C(C)C)n1C(=O)OC(C)(C)C`, with 0.686 (inactive); and `CCOC(=O)[C@H](Cc1ccccc1)NC(=O)CCC1CC(OC(=O)NCc2ccc3c(c2)OCO3)CC2(CCCC(COC(=O)NCCOc3ccccc3)O2)O1` (stereo partly specified), with -0.361 (inactive); and `CSCC[C@@H]1NC(=O)CC=C[C@@H](C)COC(=O)[C@H](C)COC1=O`, with -0.925 (inactive).

Take `CO[C@H]1COC(=O)CCC[C@H](C)[C@@H](OC)COC(=O)CC=C[C@@H]1C`: the z-score was -0.24 (inactive). Consider `CC(C)[C@@H](OCc1ccccc1)[C@H](C)C=NO[C@@H](C)c1cn([C@H](CO)Cc2ccccc2)nn1`, for which the z-score was -0.0785 (inactive).

Consider `CCN1C(=O)[C@H]2[C@@H]3C(=CC[C@H]2C1=O)C(=O)[C@H]1O[C@H]1[C@H]3O`, for which the z-score is 21.9 (active). Then `CC(C)=CCCC(C)=CCON=C1C[C@@H](O)[C@@H](O)[C@@H]2[C@@H]3C(=O)N(C4CCCCC4)C(=O)[C@@H]3CC[C@H]12`, with -0.306 (inactive); and `C=CC[C@@H]1C=C[C@H](ON=C[C@@H](NS(=O)(=O)c2ccc(C)cc2)[C@H](C)C=CCC(=O)OC)[C@@H](CO)O1`, with 0.983 (inactive); and `COC(=O)[C@H](C)NC(=O)CCC1CC(OC(=O)NCCc2ccc(F)cc2)CC2(CCCC(COC(=O)NCCOc3ccccc3)O2)O1` (stereo partly specified), with -0.501 (inactive). To `CO[C@@H]1COC(=O)[C@H](COCc2ccccc2)NC(=O)CC=C[C@@H](C)[C@H](OC)COC(=O)[C@@H](C)NC(=O)CC=C[C@H]1C` belongs -0.803 (inactive); to `CC(CCC(=O)OC[C@H]1O[C@H](C#Cc2ccccc2)C=C[C@@H]1Oc1ccc(C)cc1)=NOC[C@@H](C)[C@H](OCc1ccccc1)C(C)C`, 0.778 (inactive). Then `COC(=O)[C@H](C)NC(=O)CC=C[C@@H](C)[C@@H]1C=C[C@H](O)[C@@H](CO)O1`, with 0.222 (inactive); and `C=CC[C@@H]1C=C[C@H](ON=C(C)CCN2CCCc3nc(C)c(C)cc32)[C@@H](CO)O1`, with -0.299 (inactive). Consider `O=C1C=C[C@@H](O)[C@@H]2[C@@H]3C(=O)N(Cc4ccccc4)C(=O)[C@@H]3CC[C@@H]12`, for which the z-score was -0.768 (inactive).
